# In all, about 25,000 sequences were measured (“ln(normalized median fluorescence intensity)”: median about 9.3, highest 2% from about 10 on). Only a selection was taken, and the highest values are over-represented in it overall.
# System: PF3D7_0420300 AP2 domain 1 (GST-tagged)
# Assay: gcPBM binding intensity (ln(normalized median fluorescence intensity)); higher = stronger DNA binding
# Procedure, shortened: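 Alexa488 anti-GST antibody, scanned at 488 nm, detected GST-tagged P. falciparum DNA-binding domains that had been expressed in E. coli and incubated for 1 h on an Agilent 4 × 180k array. The array carried primer-extended double-stranded 36-bp intergenic genomic probes and negative controls. Binding intensity is the highest Masliner-normalised natural-log median intensity across replicate spots of either orientation of each probe.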
row,Sequence,gcPBM binding intensity (ln)
1,AAAAAAAAAAAACACACACACAAAAAAAAATATATA [CACACA_site1105],10.1
2,AACAAAAAAACAAACACACACACACCCATATATATA [CACACA_site3652],9.98
3,AAGAATCATATTTAAACACACATACAGATATATATA [CACACA_site5787],9.51
4,TATTACTTGATATATACACACATATAACATAAATGC [CACACA_site7783],9.45
5,CACAGACACGGACACACACACATATATAATATATAT [CACACA_site4495],9.98
6,TTGTAAGAAAAACACACACACACATATATATATATA [CACACA_site795],9.95
7,TACACCAAAAAAAAACGTACAAAATCCCACCCAGAC [XGTACX_site4622],10.6
8,AAAAAACAAAAACACACGCACACAAAAAAAAAAAAA [CACACA_site802],9.82
9,TTTTTATTATAAGGTCGTACAATTGTAATTATTGTA [XGTACX_site1413],9.23
10,AGATATAAGAAAAGCACACACACACCCAAAAAAAAA [CACACA_site2826],10.2
11,TAAATAAGCACATACACACATACATACATACATAAA [CACACA_site4017],9.87
12,GATATATAAATAAATACACACATAAAATAGAAATAT [CACACA_site6881],9.93
13,TATAGATACCTATACACACACACACGGACATATATA [CACACA_site7585],10.2
14,AAAAAAAAAAAACACACACACACACTAATACATACA [CACACA_site8135],10.1
15,AAAGAAATGAAATATACACACATACATATATACATA [CACACA_site9335],9.81
16,TACACTTTTTATGAAGTGCATGTATAGCTCTTAAAA [GTGCAC_site9595],8.78
17,CAAAGAGAAATAAACACACACAAAATAAAGAAAAAA [CACACA_site2245],9.74
18,TTTAAAAAAATTCATGCACACGAAATAAAAAGCACC [CACACA_site8214],9.71
19,TCCTACATATAAAAATGTACCCATTGTTTTTTTTTT [XGTACX_site7205],9.11
20,TTTATACTTGTAAATGCACACATAAGATGCGACTAA [CACACA_site8662],9.18
21,CATACTCACCAACACACACACACACCCATATAGAAT [CACACA_site592],10.2
22,ATAAATAAAGGACACACACACACACTAGAAAAAAAA [CACACA_site5450],10
23,TACACCCACCAACACACACACACACTAATAAAAAAA [CACACA_site8060],10.1

row,Sequence,gcPBM binding intensity (ln)
1,ATATAAAATATTACGTGTACACATAAATAAAAATAA [XGTACX_site3746],9.41
2,TAATAAACCAAACTAAACAATATATCAAAAAGCACA [CACACA_negctrl_site269],9.75
3,TATATATATATTGAAGTGCAAAATACTGTACGTAAT,9.4
4,GCTTAATACAGAATAACACACAAAATAAATAAATAA [CACACA_site4041],9.56
5,ATAAATGACAAATTAACACACATATATTATAGATAT [CACACA_site7770],9.68
6,ATAATTTAAAAACATTGTACATTAATATATATGTAT [XGTACX_site8970],9.12
7,TATACAATATATATAACACACATATTTATATAAAAT [CACACA_site5061],9.57
8,ATAAAAAATATCACATAAAATAAAAAAAGAAAGGAT [XGTACX_negctrl_site294],9.62
9,AATATAAGAAAAATAACACACACATAAACATATATA [CACACA_site8899],10.1
10,TATATATACATATACACACACACACCGATATATATA [CACACA_site8706],10.2
11,TTTTTTTTTTTTTTTGCACACACCATATTTATAGAA [CACACA_site3310],9.46
12,CCCACTAAAAAACACACACACACACCCATATATATA [CACACA_site6140],10.2
13,AAAAAAAAAAAAAACACACATACACGCCCACCCATA [CACACA_site3391],10.2
14,AGAAAAGAGAAATGGGCACACACACCCATATTATAT [CACACA_site8433],9.66
15,ATAATATATAAACACACACACATATATAAATACATT [CACACA_site4466],10.1
16,TTATATTAAACAAACACACACATATATATATATATA [CACACA_site2382],9.53
17,TATCTCATAGTATACACACACACACCCACCCATATA [CACACA_site1739],10.4
18,ATATAAAATAGACACGCACACAAAAAAAAAAAAAAA [CACACA_site3522],9.5
19,CATATAAAAATATGCACACACAGGAATACAAACATA [CACACA_site684],10.2
20,AAAAAAAAGAAAAACACACACATATATATATAGAAT [CACACA_site1006],10.2
21,ATTTTTTTATAAAATTTTTTATATATTAAATATTAT [CACACA_negctrl_site135],9.04
22,TAATTATGCAGACACACACACACACGCAACTAAAAA [CACACA_site7253],10.1
23,AACAAATACAGACACACACACACACTAATAAAAAAA [CACACA_site8067],10.3

row,Sequence,gcPBM binding intensity (ln)
1,TTTACAAAAAATTATACACACACGTACAGATAAATA [CACACA_site4678],9.89
2,TTCATAAGAAGGAACTGTACATATTTTTCATTTTTT [XGTACX_site6770],9.15
3,GTGTATTTTGTGCGCACACACATGCAAAAAGAAATA [CACACA_site6660],9.55
4,CGTTTTCTATATCATTGTACATATTCATGTGTAAAT [XGTACX_site2741],9.24
5,AGCACGCACAGACACACACACATATTTATATTTATA [CACACA_site6291],9.94
6,AGCACAAGCACAAGCACACATTTATATATAAATACA [CACACA_site4642],9.42
7,CTGAATGTATATATTTGTACATATATATATATATAT [XGTACX_site5557],9.16
8,AATATAAACACAAACACACACATATATATATATATA [CACACA_site4307],9.68
9,CATATATATAAATACACACACACACCCCTTATAATT [CACACA_site4064],10.2
10,AAAAAAAAAAAACACACACACACACCGAAATATATA [CACACA_site4261],10.2
11,AAATAAAACAGACACACACACACATACACAAAAAAA [CACACA_site7753],10.2
12,TTTTTATGAATTCTTTTGTTAATAATAATATGTTGT [TGCATGCA_negctrl_site198],9.19
13,TAAAAATATAGGTATACACACATATAAATATAAATA [CACACA_site7785],9.64
14,AAAAAAAAAAAACACACACACACACTAATATATAAA [CACACA_site8302],10.2
15,TTGTATATACTATACACACACATACATACATACATA [CACACA_site814],9.85
16,TAGTATAATATGAACACACACACACCCACAAAAAAA [CACACA_site2009],10
17,AATAAATATATATACACACCCATATATATATATATA [CACACA_site2595],9.43
18,CTAGCAAATACATACACACACACACGGATACCTATA [CACACA_site7609],10.2
19,ATTATACACGCGCGCACACACAACAAAAAAAAAAAA [CACACA_site7630],9.69
20,ATATATATATATATATGTACATATTCACTTATATTT [XGTACX_site5324],9.18
21,AACACGCGCAGACACACACACACACCCACATATATA [CACACA_site2205],10.2
22,AATGCCTTGTTGAGGTGTACTGAATGTTATTTTAAT [XGTACX_site3255],9.19
23,AAAATTAAAAATAACACACACATATTTATATTTATA [CACACA_site7329],9.75

row,Sequence,gcPBM binding intensity (ln)
1,TTATTTAGTATATTATGTACATACAATGCCTGGGAA [XGTACX_site4578],9.21
2,TACATACATAAACACACACACACATATATATATATA [CACACA_site8953],10.1
3,AAAAAAAAAAAACATACACACAAATATATACATACA [CACACA_site4011],9.89
4,AAAACACGCGGACACACACACACACGCCCACATATA [CACACA_site7105],10.4
5,AAAAAAATAACAAAAGTGCATTTTTATGAGTTATCT,9.2
6,TAAAAAAAAAAAAAAACACACATATAAATATTTATA [CACACA_site6702],9.45
7,AATTTTTTTTTTTTTTTTTTTTATATATGTGTGTGT [XGTACX_negctrl_site129],9.74
8,TTTTCAGAAAAGAGAAACTTTATTTTTCACAACCGA [TGCATGCA_negctrl_site389],8.85
9,TTTTTATAACAGCTTAGTACATATAAGAATTCTTGC [XGTACX_site5890],8.9
10,ATTAATATATTATCATGTACACAAAAATAATTTTAT [XGTACX_site7257],9.13
11,GTTAATCACCATGTGGTGCATATAAGGGCATATTAT [GTGCAC_site9748],9.22
12,CATATATAGATATATACACACATACATACATACATA [CACACA_site7748],9.59
13,TATTGCCCTTGACACACACACATATAAATAAATATA [CACACA_site7220],9.84
14,TTTCTTATATAAGTGTACTAAAATATATATATGCAA [GTGCAC_negctrl_site546],9
15,TATAAAATATAAATAAATAAATAAATATATATATAT [TGCATGCA_negctrl_site448],9.11
16,CAAGCACCCAGACACACACACACACCCACACCCACA [CACACA_site369],10.2
17,ACCGTGGGAGGACACACACACACACCCACATATATA [CACACA_site4339],10.2
18,AGCAAATCAGATAGTAGTACATTTAAATTAGACTTT [XGTACX_site4172],9.19
19,AAAAAAAAAAAAAATACACACATATATATATATATA [CACACA_site85],9.45
20,TTGTTTCTCTTTAAAAGTACAAAAATGGTTACATAT [XGTACX_site3109],8.95

# Source: the supplement of paper PMC11417369
